How the values were obtained:
Test in all cases: universal protein binding microarray (PBM); transcription factors of Arabidopsis thaliana; high values mean tight binding
Settings in all cases: protein: recombinant; tags: GST; chain copies: 2; dsDNA, one strand shown
GST-ANAC092(1-176) = molecular target: T1, GST-ANAC092(1-176) (Arabidopsis thaliana, UniProt Q9FKA0 1-176)
T1 sequence: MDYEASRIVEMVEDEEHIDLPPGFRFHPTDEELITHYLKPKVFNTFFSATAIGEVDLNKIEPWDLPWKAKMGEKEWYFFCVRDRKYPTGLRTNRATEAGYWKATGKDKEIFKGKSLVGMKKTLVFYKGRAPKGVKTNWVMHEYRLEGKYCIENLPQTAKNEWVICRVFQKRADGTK
Procedure, shortened: (§1)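 Binding is expressed as the normalised enrichment score (E-score). Proteins carrying a GST tag, whether NAC-domain, full-length or DNA-binding-domain forms, were induced in cells, and zinc acetate was added for zinc-finger proteins. After purification on glutathione–Sepharose 4B and quantification by A280 or anti-GST western blot, each was applied in duplicate at 200 to 500 nM final to custom all-10-mer Agilent 4 × 180K arrays made double-stranded by primer extension. Gapped and ungapped 8-mers were scored.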

GST-NTL6(1-168) = GST-NTL6(1-168) (Arabidopsis thaliana, UniProt Q9SCK6 1-168)
Chain of GST-NTL6(1-168) (Q9SCK6 1-168): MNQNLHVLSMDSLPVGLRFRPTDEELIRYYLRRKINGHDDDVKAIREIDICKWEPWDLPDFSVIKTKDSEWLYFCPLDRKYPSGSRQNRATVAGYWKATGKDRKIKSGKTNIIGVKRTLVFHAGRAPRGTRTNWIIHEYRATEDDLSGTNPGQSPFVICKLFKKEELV
Procedure, shortened: as §1

GST-ANAC019 NAC domain = molecular target: T2, GST-ANAC019 NAC domain (Arabidopsis thaliana, UniProt Q9C932 14-162)
T2 sequence: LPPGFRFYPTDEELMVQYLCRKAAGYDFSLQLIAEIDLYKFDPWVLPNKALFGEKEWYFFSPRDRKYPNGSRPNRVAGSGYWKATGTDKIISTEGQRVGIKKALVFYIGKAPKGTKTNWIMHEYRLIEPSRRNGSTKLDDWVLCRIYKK
Procedure, shortened: as §1

GST-ANAC055(1-171) = molecular target: T3, GST-ANAC055(1-171) (Arabidopsis thaliana, UniProt Q9LDY8 1-171)
T3 sequence: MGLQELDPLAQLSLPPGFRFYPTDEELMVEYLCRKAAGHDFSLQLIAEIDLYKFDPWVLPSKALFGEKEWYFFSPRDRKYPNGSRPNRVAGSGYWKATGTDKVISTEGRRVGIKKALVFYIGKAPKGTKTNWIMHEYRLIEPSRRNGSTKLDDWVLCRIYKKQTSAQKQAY
Procedure, shortened: as §1

GST-ATAF1 NAC domain = molecular target: T4, GST-ATAF1 NAC domain (Arabidopsis thaliana, UniProt Q39013 7-158)
T4 sequence: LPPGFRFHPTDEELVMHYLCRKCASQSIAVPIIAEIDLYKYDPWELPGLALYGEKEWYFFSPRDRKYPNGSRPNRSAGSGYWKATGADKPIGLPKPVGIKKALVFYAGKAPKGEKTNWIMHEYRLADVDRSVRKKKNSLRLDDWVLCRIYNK
Procedure, shortened: as §1

[1] = molecular target: T5, GST-ANAC092(1-285) full length (Arabidopsis thaliana, UniProt Q9FKA0 1-285)
T5 sequence: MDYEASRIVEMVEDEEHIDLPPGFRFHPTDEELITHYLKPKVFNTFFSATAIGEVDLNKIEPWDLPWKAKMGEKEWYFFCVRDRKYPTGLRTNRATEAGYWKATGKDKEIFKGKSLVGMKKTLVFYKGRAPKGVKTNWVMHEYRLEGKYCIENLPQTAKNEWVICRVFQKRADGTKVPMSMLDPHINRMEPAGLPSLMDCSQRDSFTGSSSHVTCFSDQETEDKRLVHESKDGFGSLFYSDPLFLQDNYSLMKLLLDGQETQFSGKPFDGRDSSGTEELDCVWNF
Procedure, shortened: as §1

GST-NST2(1-184) = molecular target: T6, GST-NST2(1-184) (Arabidopsis thaliana, UniProt Q9M274 1-184)
T6 sequence: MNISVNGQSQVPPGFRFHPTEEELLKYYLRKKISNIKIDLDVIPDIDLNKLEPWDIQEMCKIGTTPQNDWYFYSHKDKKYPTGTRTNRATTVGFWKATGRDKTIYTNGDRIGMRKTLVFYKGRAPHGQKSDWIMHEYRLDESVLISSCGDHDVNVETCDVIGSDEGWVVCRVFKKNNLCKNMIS
Procedure, shortened: as §1

GST-NTL8 NAC domain = molecular target: T7, GST-NTL8 NAC domain (Arabidopsis thaliana, UniProt Q9XIN7 14-156)
T7 sequence: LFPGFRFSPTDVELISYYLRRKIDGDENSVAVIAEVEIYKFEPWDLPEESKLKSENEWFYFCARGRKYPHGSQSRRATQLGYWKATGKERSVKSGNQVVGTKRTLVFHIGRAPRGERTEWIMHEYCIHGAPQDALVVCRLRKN
Procedure, shortened: as §1

GST-SND1(1-203) = molecular target: T8, GST-SND1(1-203) (Arabidopsis thaliana, UniProt Q9LPI7 1-203)
T8 sequence: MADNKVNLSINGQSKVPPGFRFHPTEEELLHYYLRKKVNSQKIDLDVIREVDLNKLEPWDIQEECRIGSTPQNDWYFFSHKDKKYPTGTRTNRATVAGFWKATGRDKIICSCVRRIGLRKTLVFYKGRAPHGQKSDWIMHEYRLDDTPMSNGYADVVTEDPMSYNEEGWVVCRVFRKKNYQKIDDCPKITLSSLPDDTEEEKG
Procedure, shortened: as §1

GST-VND3 NAC domain = molecular target: T9, GST-VND3 NAC domain (Arabidopsis thaliana, UniProt Q9FH59 12-162)
T9 sequence: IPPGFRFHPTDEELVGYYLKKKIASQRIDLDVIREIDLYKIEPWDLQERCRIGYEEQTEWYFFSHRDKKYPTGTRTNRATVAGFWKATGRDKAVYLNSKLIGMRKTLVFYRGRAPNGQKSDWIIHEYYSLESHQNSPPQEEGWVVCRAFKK
Procedure, shortened: as §1

GST-VND7 NAC domain = molecular target: T10, GST-VND7 NAC domain (Arabidopsis thaliana, UniProt Q9C8W9 9-158)
T10 sequence: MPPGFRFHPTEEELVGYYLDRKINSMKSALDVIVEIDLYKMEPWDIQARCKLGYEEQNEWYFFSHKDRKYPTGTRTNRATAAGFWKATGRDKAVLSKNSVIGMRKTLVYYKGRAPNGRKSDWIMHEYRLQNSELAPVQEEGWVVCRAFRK
Procedure, shortened: as §1

GST-NAP(1-166) = molecular target: T11, GST-NAP(1-166) (Arabidopsis thaliana, UniProt O49255 1-166)
T11 sequence: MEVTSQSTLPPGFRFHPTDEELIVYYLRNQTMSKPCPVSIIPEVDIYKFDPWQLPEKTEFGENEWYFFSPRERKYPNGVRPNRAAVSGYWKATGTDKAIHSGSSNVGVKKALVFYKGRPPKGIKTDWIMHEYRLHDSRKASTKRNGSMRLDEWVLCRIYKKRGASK
Procedure, shortened: as §1

| Sequence | binding signal (GST-ANAC092(1-176)) [E-score] | binding signal (GST-NTL6(1-168)) [E-score] | binding signal (GST-ANAC019 NAC domain) [E-score] | binding signal (GST-ANAC055(1-171)) [E-score] | binding signal (GST-ATAF1 NAC domain) [E-score] | binding signal [1] [E-score] | binding signal (GST-NST2(1-184)) [E-score] | binding signal (GST-NTL8 NAC domain) [E-score] | binding signal (GST-SND1(1-203)) [E-score] | binding signal (GST-VND3 NAC domain) [E-score] | binding signal (GST-VND7 NAC domain) [E-score] | binding signal (GST-NAP(1-166)) [E-score] |
| --- | --- | --- | --- | --- | --- | --- | --- | --- | --- | --- | --- | --- |
| CTAGGAAA | 0.146 | 0.188 | 0.18 | 0.214 | 0.167 | 0.0932 | 0.187 | 0.425 | 0.145 | 0.219 | 0.13 | – |
| CGAAGTAA | 0.199 | 0.448 | 0.128 | 0.143 | 0.23 | 0.279 | 0.223 | 0.416 | 0.303 | 0.138 | 0.19 | – |
| AAGTAATC | 0.348 | 0.414 | 0.144 | 0.154 | 0.22 | 0.37 | 0.285 | 0.328 | 0.347 | 0.188 | 0.136 | – |
| TTAAGTAA | 0.236 | 0.48 | 0.198 | 0.0996 | 0.168 | 0.3 | 0.258 | 0.34 | 0.403 | 0.17 | 0.135 | – |
| ACTTAACC | 0.197 | 0.402 | 0.17 | 0.115 | 0.132 | 0.186 | 0.164 | 0.243 | 0.221 | 0.203 | 0.209 | – |
| TATCGTAA | 0.2 | 0.146 | – | 0.0984 | 0.188 | 0.337 | 0.282 | – | 0.418 | 0.143 | 0.236 | 0.0786 |
| ATAGCGTA | 0.437 | 0.0935 | – | 0.136 | 0.165 | 0.438 | 0.355 | – | 0.476 | 0.137 | 0.254 | 0.128 |
| TAAGAAAA | 0.215 | 0.454 | – | 0.129 | 0.193 | 0.269 | 0.235 | 0.216 | 0.301 | 0.137 | 0.181 | – |
| AAGCAAAC | 0.331 | 0.359 | – | 0.194 | 0.137 | 0.355 | 0.31 | 0.336 | 0.401 | 0.181 | 0.206 | 0.119 |
| GCAAGAAA | 0.295 | 0.306 | – | 0.0836 | 0.189 | 0.401 | 0.201 | 0.229 | 0.307 | 0.12 | 0.0827 | – |
| TTAAGCAA | 0.357 | 0.471 | – | 0.133 | 0.133 | 0.356 | 0.334 | 0.252 | 0.473 | 0.198 | 0.227 | – |
| GCAAGCAA | 0.367 | 0.26 | 0.167 | 0.0669 | – | 0.42 | 0.28 | 0.0916 | 0.4 | 0.0906 | 0.216 | – |
| CTTGCTTA | 0.251 | 0.416 | 0.0719 | – | 0.136 | 0.347 | 0.17 | 0.194 | 0.437 | 0.124 | 0.0501 | – |
| ATTGCTTG | 0.355 | 0.228 | 0.19 | 0.115 | – | 0.408 | 0.296 | 0.143 | 0.406 | 0.223 | 0.218 | – |
| GTGGAGTA | 0.275 | 0.0723 | – | 0.0843 | 0.217 | 0.332 | 0.242 | – | 0.402 | 0.0649 | 0.15 | 0.0918 |

From paper PMC4081100, “A DNA-binding-site landscape and regulatory network analysis for NAC transcription factors in Arabidopsis thaliana”
